This is an account of results in the supplement of paper PMC6555819.

The subject of the assay is VDR:RXRa (NR concentration 270 nM, RXRa partner concentration 90 nM). Kind of assay: PBM binding z-score (relative to random genomic background probes); higher = stronger binding; sequences stand for … in GC…GCGATTGACAGCGTAGAATGAAGG
The procedure: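 Protein-binding microarray (Agilent 4x180K custom design, double-stranded 60-nt probes: 5' GC cap, 34-nt variable region, 24-nt constant primer region; full probe sequence given). Purified or IVT nuclear receptor:RXRα heterodimers (3:1 NR:RXRα, mostly 270:90 nM) or homodimers were incubated for 1 h in PBS with 2% milk and no ligand, then detected with Alexa488 antibodies. Fluorescence from o1-orientation probes (~5 replicates averaged) was converted to z-scores against 500 random hg19 background probes. Variable regions are seed direct-repeat (DR0–DR5) sites, all their single-nucleotide variants and half-site ablations.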
Consider TCTATTAGTAGATTAGGGCAACCGAAACAGCGGA, for which the PBM binding z-score worked out at 0.247.

Consider CCTAGATGGTCAAGGTCACACACGCTATAGGTAC, for which the PBM binding z-score is 4.15.

Take TCATATAGGTAAGTGCTAGGTGAAAGTCCGATCT: the PBM binding z-score was determined as 0.679.

GTACTAAGGTGAATAGGTCGTTGATGAGTAGGCG showed a PBM binding z-score of 1.24.

With GCTAGTTGGTGAGTAAAAGGTCACACACCGGTCG, the PBM binding z-score is 3.72.

In turn, GGAACGAGGGCAAAGTTGATCGCATCTGTCGACG gave a PBM binding z-score of 1.1.

Turning to CAAACTAGTTCACCGGAAGGTCAAAGTCCGCATG, the PBM binding z-score was 5.4.

Regarding AGTCAAAGTTCACTAAGTAACGTAAGATTCAGCT, the PBM binding z-score was found to be 3.9.

On to ATCTCTAGGTAACAAGTTCAGTGATAGAGAGGAC, for which the PBM binding z-score came to 1.91.

Consider CCTACTGGGCTAAAAAGGTCATTGATGCCGATAA, for which the PBM binding z-score is 4.33.

For ATACCAAGGTGAGCGTGAGGTCGTTGATACTAAC, the PBM binding z-score worked out at 3.32.

In the case of CCTACTGGGCCAAAAAGGTCATTGAGGCCGATAA, the PBM binding z-score came out at 6.03.

With ACTCAAAGTTCAGGACGAGGTAACGTAAAGCACG, the PBM binding z-score turned out to be 3.22.

Turning to ATCTCTAGGTAAAAATTCAGTGAATCCCGAGGAT, the PBM binding z-score was -0.13.

Turning to TGAATGAGGTTAAAGATCAGGGCACGTGGCGTCG, the PBM binding z-score turned out to be 2.19.

Sequence CGAACTATGTCAGAACAGGACAGTGAAGGATGAT yielded a PBM binding z-score of -0.317.

For TCTTGTAGATCAGCAGATTAAGAAAGCTGGCCAA, the PBM binding z-score was 0.172.

In the case of AGAACGAGTGCAATGAGTTGATAGCACGGGTGGC, the PBM binding z-score was 4.09.

As to TCAGACAGGTGAAGGTAACGCAGGTACGCAGTCG, the PBM binding z-score stood at 0.637.

AGTCAAAGTTCATCTAGGTAACTTAAGATATGCT: the PBM binding z-score turned out to be 4.95.

Sequence CGTCTAAGGTCAGAGAGGTCAGTGAATGCCGAGT had a PBM binding z-score of 7.63.

Turning to AGACTGAGGTTAAGATCAGGGAAACAGAATACAT, the PBM binding z-score was determined as 0.967.

For the sequence CGAACTAGGTCATTGACAGGAGAGTGAATAGTAA, the PBM binding z-score turned out to be 1.62.

TAGCCTAGGTCATTCAGGAGCCAGTATAGAAAGC registered a PBM binding z-score of 2.21.

As for CAAACTAGGTCACCGGAAGGTCAACGTCCGCATG, the PBM binding z-score amounted to 5.72.

In the case of CCTTACGGGTCACTCCAGGCTATAGCATCGGAGT, the PBM binding z-score was 2.98.

Sequence AGTCAAAGTTCAGGACGAAGTAACGTAAAGCACG came in with a PBM binding z-score of 2.

The sequence CTAGAAAGGTCGTGCTCAGGTGAGTATACCAAAC had a PBM binding z-score of 3.1.

For AGTCAAAGTTCACCAGGTAACGTAAGATTCAGCT, the PBM binding z-score amounted to 4.61.

AGAATGAGGTTACCAAAGATCAGAGAAACGCTTG had a PBM binding z-score of 1.36.

Sequence TCTTGTAGATCAAAAGGAGGTTAAGAAAGATCGA came in with a PBM binding z-score of 0.807.

Consider CTCGAAAGGTCGGTTGAGGTGAGAATACGGATAA, for which the PBM binding z-score worked out at 2.26.

Consider TATCCAGGGTCAAAGGCCAGAGTACGAATGTCGA, for which the PBM binding z-score was found to be 4.95.

Sequence GTACCACGGTGAATAGGTCGTTGATGAGTAGGCG had a PBM binding z-score of -0.0883.

AGAATGAGGTTACCAAACATCAGGGAAACGCTTG gave a PBM binding z-score of 1.04.

For CATACTGGGCCAAAAAGGTCATTGATGCCGATAA, the PBM binding z-score was 5.08.

Regarding GCAGACAGGTAAAACGCAGGTAACTCAGGGTGGC, the PBM binding z-score was -0.484.

GGAACGAGGGCAAGTTGATAGCAGAGTTTGATGG returned a PBM binding z-score of 0.688.

In turn, GATAGAGGGTCAGCTAGAGGCCAGAGTATGGAAA showed a PBM binding z-score of 2.45.

In turn, GTACCAAGGTGAATAGGGCGTTGATGAGTAGGCG yielded a PBM binding z-score of -0.176.
